We go through 8 compounds from PubChem BioAssay (Tox21).

Assay [1] is described as follows: qHTS RealTime-Glo MT Cell Viability Assay in HEK293 cells - 8 hour (AID 1224887). Also: nearly all actives have a fitted effect of over 50% in size. Also: potency is read from the fitted curve at half-maximal effect. As to activity change, negative = cytotoxicity: top concentration of the series differs between compounds. An outline of the steps:
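Luminescence readout at each listed time point; HEK293, 600 cells/well, RealTime-Glo MT reagent added with cells; compounds pinned (23 nL in DMSO) after 5 h at 37 C; continuous culture at 37 C.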

Assay [2] in a line: A CellTox Green Cytotoxicity Assay to monitor cytotoxicity in HEK293 cells - 16 hour (AID 1224888). Also: nearly all actives have a fitted effect of over 35% in size. An outline of the steps: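 Read-out: fluorescence of a cell-impermeant cyanine dye staining DNA of dead cells, proportional to cytotoxicity. HEK293, 600 cells/well with reagent, compound (23 nL DMSO) added after 5 h; reads at 0, 8, 16, 24, 32, 40 h.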
The nature of assay [3]: qHTS RealTime-Glo MT Cell Viability Assay in HepG2 cells - 0 hour (AID 1224889). Also: nearly all actives have a fitted effect of over 50% in size. An outline of the steps:
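HepG2 cells were seeded at 600 cells/well together with NanoLuc luciferase and a cell-permeant prosubstrate, preincubated 5 h at 37 C/5% CO2, then pin-dosed with compounds in DMSO. Nonlytic luminescence from viable cells was read at each time point.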

Assay [4] is described as follows: A CellTox Green Cytotoxicity Assay to monitor cytotoxicity in HepG2 cells - 8 hour (AID 1224890). Also: nearly all actives have a fitted effect of over 45% in size. Put shortly:
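HepG2, 600 cells/well premixed w/ CellTox Green; 5 h settle, 37 C/5% CO2; pintool cpd add (DMSO); 37 C, 40 h; fluorescence read at 0, 8, 16, 24, 32, 40 h.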

Assay [5] can be described thus: qHTS assay to identify small molecule antagonists of the estrogen receptor alpha (ER-alpha) signaling pathway using the BG1 cell line in the presence of 0.1 nM 17-beta-estradiol - cell viability counter screen (AID 1259241). Also: nearly all actives have a fitted effect of over 40% in size. An outline of the steps: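 In this screen, hormone-deprived VM7Luc4E2 cells were seeded at 4,000 per well, dosed with compound and 0.1 nM estradiol final, and incubated 22 hr at 37C and 5% CO2; fluorogenic live-cell protease signal reported viability.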

A short description of assay [6]: qHTS assay to identify small molecule antagonists of the androgen receptor (AR) signaling pathway using the MDA cell line in the presence of 0.5 nM R1881 - cell viability counter screen (AID 1259242). Also: nearly all actives have a fitted effect of over 45% in size. Put shortly: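 Live-cell protease fluorescence, CellTiter-Fluor, 30 min at 37C. Cells: MDA-kb2, 3,000/well, preincubated 5 hr. Compounds plus 0.5 nM R1881 final, 16 hr, 37C, 0% CO2.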

Assay [7] in a line: qHTS assay to identify small molecule HDAC inhibitors (AID 1259364).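 Also: wild-type HCT-116 cells with endogenous class I/II HDAC activity; top concentration of the series differs between compounds; nearly all actives have a fitted effect of over 45% in size.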 Put shortly: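 HCT-116 (wild type), 1,500 cells/well, overnight; compound 2 hr 37C 5% CO2; HDAC-Glo I/II reagent 30 min RT; luminescence readout.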
Assay [8] can be described thus: qHTS assay to identify small molecule HDAC inhibitors - cell viability counter screen (AID 1259365). Also: series mostly up to about 92 µM; nearly all actives have a fitted effect of over 50% in size. An outline of the steps: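 Measured quantity is CellTiter-Glo luminescence from wild-type HCT-116 cells after compound incubation of 2hr at 37C, 5% CO2; reagent developed 30min at room temperature.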
Assay [9] can be described thus: qHTS assay to identify small molecule agonists of the sonic hedgehog signaling (Shh) pathway - cell viability counter screen (AID 1259366). Also: nearly all actives have a fitted effect of over 50% in size. Put shortly:
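In quantitative high-throughput format, 3T3 Gli1-Luc cells were exposed to compounds for 24hr and multiplexed for viability using CellTiter-Fluor, incubated 1hr at 37C before the fluorescence read.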

Assay [10] can be described thus: qHTS assay to identify small molecule antagonists of the sonic hedgehog signaling (Shh) pathway - cell viability counter screen (AID 1259367). Also: nearly all actives have a fitted effect of over 55% in size. Put shortly:
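Cytotoxicity was assessed in parallel with Shh reporter activity by measuring live-cell protease fluorescence (CellTiter-Fluor) in NIH/3T3 cells stably carrying Gli1-Luc, treated with compound under conditioned medium stimulation for 23 hr plus 1 hr reagent incubation.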

Assay [11] in a line: qHTS assay to identify small molecule agonists of the sonic hedgehog signaling (Shh) pathway (AID 1259368; calls by dose curve;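 also: NIH/3T3-derived 3T3Gli1-Luc cells carrying a stable Gli1-driven firefly luciferase reporter; series mostly up to about 92 µM; nearly all actives have a fitted effect of over 15% in size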). An outline of the steps:
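Read-out: firefly luciferase luminescence from a Gli1 response element reporter stably integrated in NIH/3T3-derived 3T3Gli1-Luc cells, measured 30 min at room temperature after reagent addition. Compound exposure lasted 24 hr at 37 C, 5% CO2.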

A short description of assay [12]: qHTS assay to identify small molecule antagonists of the sonic hedgehog signaling (Shh) pathway (AID 1259369; calls by dose curve; also: nearly all actives have a fitted effect of over 45% in size; also: potency is read from the fitted curve at half-maximal effect). Put shortly: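 Luminescence readout: firefly Luc under Gli1 response element in 3T3Gli1-Luc cells (NIH/3T3 clone). Antagonist mode, stimulation by conditioned medium; compound exposure 24hr at 37 C, 5% CO2.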
Assay [13] addresses Estrogen receptor beta (Homo sapiens) (UniProt Q92731). As to the kind of experiment: qHTS assay to identify small molecule agonists of the estrogen receptor beta (ER-beta) signaling pathway (AID 1259377; active = well fitted activation curve with a large enough effect in the signal ratio in the repeat runs, not every such curve was filed as active; the % refers to the signal ratio). An outline of the steps: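 Reporter cells (HEK293T, ER-beta-UAS-bla) receive compounds or DMSO after a 6 hr pre-incubation. They then incubate 16 hr at 37C/5% CO2, and fluorescence from LiveBLAzer B/G substrate is measured after 2 hours at room temperature.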

Assay [14] shares this target. The assay can be described thus: qHTS assay to identify small molecule antagonists of the estrogen receptor beta (ER-beta) signaling pathway (AID 1259378; active = well fitted inhibition curve with a large enough effect in the signal ratio in the repeat runs, not every such curve was filed as active; the % refers to the signal ratio). An outline of the steps: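 ER-beta-UAS-bla HEK293T (GripTite) cells in 2% charcoal-stripped FBS medium were preincubated 6 hr at 37C, dosed with compound, then stimulated with 1 nM E2 (final) for 16 hr; beta-lactamase reporter read by B/G FRET fluorescence after 2 hr substrate loading.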

Assay [15] can be described thus: qHTS assay to identify small molecule agonists of the androgen receptor (AR) signaling pathway in the presence of an antagonist - cell viability counter screen (AID 1259379).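 Also: MDA-kb2 human breast cancer cells carrying an MMTV luciferase reporter; series mostly up to about 92 µM; nearly all actives have a fitted effect of over 25% in size.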 Put shortly:
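Viability counter screen: CellTiter-Fluor fluorescence, measured in the same wells as the luciferase read-out. MDA-kb2 cells, 3,000/well, with nilutamide at 3.0uM final and compounds at 15 concentrations, 16 hr at 37C, 0% CO2.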

Assay [16] in a line: qHTS assay to identify small molecule agonists of the estrogen receptor beta (ER-beta) signaling pathway - cell viability counter screen (AID 1259380). Also: nearly all actives have a fitted effect of over 30% in size. Put shortly: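 Luminescence read-out (CellTiter-Glo, 30 min, room temp) taken in the same wells as the beta-lactamase reporter assay; ER-beta-UAS-bla HEK293T cells exposed to DMSO-dissolved compounds for 16 hr at 37C in 2% charcoal-stripped FBS medium.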

For assay [17], the target named is Estrogen receptor (Homo sapiens) (UniProt P03372). As to the kind of experiment: qHTS assay to identify small molecule antagonists of the estrogen receptor alpha (ER-alpha) signaling pathway using the BG1 cell line in the presence of 0.1 nM 17-beta-estradiol (AID 1259244). Also: nearly all actives have a fitted effect of over 50% in size. An outline of the steps: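 Luminescence after ONE-Glo (30 min, room temperature) measured ERE-luciferase activity in VM7Luc4E2 cells treated 22 h with compound and 0.1 nM final 17beta-estradiol as stimulator.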
Chain of Estrogen receptor (Homo sapiens) (P03372 whole entry, looked up): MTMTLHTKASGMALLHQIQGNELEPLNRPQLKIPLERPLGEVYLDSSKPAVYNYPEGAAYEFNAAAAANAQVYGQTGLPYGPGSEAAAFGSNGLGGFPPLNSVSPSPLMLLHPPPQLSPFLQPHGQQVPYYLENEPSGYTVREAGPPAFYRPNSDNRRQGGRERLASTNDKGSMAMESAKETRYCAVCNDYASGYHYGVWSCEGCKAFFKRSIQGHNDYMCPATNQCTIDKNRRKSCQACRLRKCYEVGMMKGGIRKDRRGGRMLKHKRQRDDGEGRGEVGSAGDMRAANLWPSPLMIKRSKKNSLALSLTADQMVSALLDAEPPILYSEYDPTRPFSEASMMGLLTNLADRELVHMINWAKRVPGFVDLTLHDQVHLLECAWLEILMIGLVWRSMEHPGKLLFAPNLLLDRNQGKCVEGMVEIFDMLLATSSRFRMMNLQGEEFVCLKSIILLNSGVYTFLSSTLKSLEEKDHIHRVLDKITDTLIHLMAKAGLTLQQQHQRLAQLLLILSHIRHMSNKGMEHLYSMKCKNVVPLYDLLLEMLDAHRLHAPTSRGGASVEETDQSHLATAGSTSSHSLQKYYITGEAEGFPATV

A short description of assay [18]: qHTS assay to identify small molecule phospholipidosis (PLD) inducers (AID 1259344; active = well fitted curve in the direction sought with a large enough effect; an effect the other way counts as inactive or inconclusive). Put shortly: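 Cells (HepG2, 900 per well) attach for 4 h, receive LipidTOX Red and compound together, incubate 24 h at 37 C, are fixed 30 min with paraformaldehyde/Hoechst, then imaged at one site per well.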

Values without a mark were called inactive. Records with an inconclusive call do not appear. Activity calls are given as the source filed them. Unless noted, calls follow the shape of the dose curve; as a rule, active = well fitted curve in the direction sought with a large enough effect in the repeat runs; inconclusive = weak or mixed curves; inactive = no such curve, though single readings can be large; an effect the other way counts as inactive or inconclusive.
% is scaled to controls: 0 for no effect and ±100 for the full control effect.

Chain of Estrogen receptor beta (Homo sapiens) (Q92731 whole entry, looked up): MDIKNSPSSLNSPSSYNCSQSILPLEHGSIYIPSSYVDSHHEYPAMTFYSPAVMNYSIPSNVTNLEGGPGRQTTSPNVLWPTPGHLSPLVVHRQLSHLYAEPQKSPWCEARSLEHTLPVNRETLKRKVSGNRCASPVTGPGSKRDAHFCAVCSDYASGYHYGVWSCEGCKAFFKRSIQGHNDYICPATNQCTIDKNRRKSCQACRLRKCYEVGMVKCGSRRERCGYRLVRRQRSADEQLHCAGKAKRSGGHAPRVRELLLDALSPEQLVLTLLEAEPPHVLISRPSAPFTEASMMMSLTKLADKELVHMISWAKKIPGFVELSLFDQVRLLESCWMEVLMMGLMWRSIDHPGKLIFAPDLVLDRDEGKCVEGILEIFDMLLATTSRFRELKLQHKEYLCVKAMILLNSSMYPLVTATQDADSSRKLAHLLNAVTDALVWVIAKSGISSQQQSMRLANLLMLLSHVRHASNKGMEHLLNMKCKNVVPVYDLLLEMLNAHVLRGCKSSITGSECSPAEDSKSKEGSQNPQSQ

As for `COS(=O)(=O)O`, the Potency result in [1], in assay [2], in [3], in assay [4], in assay [7] and in [12] was “inactive” in each case. Moreover, the Potency entry in assay [13] and in [14] was “inactive” throughout. Besides, the result in assay [5], in assay [6], in assay [8], in assay [9], in assay [10] and in assay [11] was inactive. Also, the outcome in [15] and in assay [16] was inactive.

`C[C@@H](O)C(=O)O`: the Potency entry in assay [1], in [2], in assay [3], in [4], in assay [7] and in assay [12] was “inactive” throughout. Besides, the outcome in assay [5], in assay [6], in [17], in assay [8], in assay [9] and in [10] was inactive. Moreover, the call in assay [11], in [15] and in assay [16] was inactive.

For the compound `CCn1cc(C(=O)O)c(=O)c2cnc(N3CCCC3)nc21`, the activity change, negative = cytotoxicity is 10.5% [at 6.97 µM] in assay [1]; -5.5% [at 6.97 µM] in assay [3]; -1.69% [at 8.39 µM] in [5]; 0.53% [at 8.39 µM] in assay [8]; 0.387% [at 8.39 µM] in [15]; 2.48% [at 8.39 µM] in [16]. In addition, the activity change is 2.01% [at 6.97 µM, active compounds read high] in assay [2] and 1.04% [at 8.39 µM] in assay [11]. Besides, in assay [4], the cytotoxicity increase is 3.53% [at 6.97 µM]. Besides, the viability change, negative = cytotoxic is 7.44% [at 8.39 µM] in [6], -0.379% [at 8.39 µM] in assay [9] and -1.09% [at 8.39 µM] in [10]. In assay [18], the compound was called inactive. In addition, the activity change, negative = inhibition is 0.504% [at 8.39 µM] in [7] and 29.2% [at 8.39 µM] in assay [12]. For the same compound, the activation in assay [13] is 4.52% [at 8.39 µM]. Also, the activity, negative = inhibition in assay [14] was 15.3% [at 8.39 µM].

Regarding `CCCCOCC(C)O` (configuration not stated), the Potency entry in assay [1], in [2], in assay [3], in [4], in assay [7] and in assay [12] was “inactive” throughout. The result in [5], in [6], in assay [17], in [8], in [9] and in [10] was inactive. Further, the compound was called inactive in assay [11], in assay [15] and in [16].

For `C=Cc1ccc(C(C)(C)C)cc1`, the Potency entry in [1], in [2], in [3], in [4], in assay [7] and in assay [12] was “inactive” in each case. In addition, the outcome in assay [5], in assay [6], in [8], in assay [9], in [10] and in [11] was inactive. Also, the result in assay [15] and in assay [16] was inactive.

For `OCCN1CCOCC1`, the Potency entry in assay [1], in [2], in assay [3], in assay [4], in assay [7] and in assay [12] was “inactive” in each case. The Potency entry in assay [14] is “inactive”. In addition, the outcome in assay [5], in assay [6], in assay [17], in assay [8], in assay [9] and in [10] was inactive. The compound was called inactive in assay [11], in assay [15] and in assay [16].

For the compound `COc1c2occc2c(OC)c2c(=O)cc(C)oc12`, the Potency in assay [1] is 9.52 µM (active); in assay [12], 11.9 µM (active). For the same compound, the Potency result in assay [2], in [3] and in [4] was “inactive” throughout. In addition, the outcome in assay [5], in assay [6], in [18], in assay [8], in assay [9] and in [10] was inactive. Moreover, the compound was classed as inactive in [11] and in assay [15].

As to `C=C(C)[C@@H]1CC=C(C)C(=O)C1`, the Potency result in [1], in assay [2], in [3], in assay [4], in assay [7] and in assay [12] was “inactive” throughout. The Potency entry in assay [13] and in [14] was “inactive” in each case. The result in assay [5], in assay [6], in assay [8], in assay [9], in [10] and in assay [11] was inactive. In addition, the outcome in assay [15] and in assay [16] was inactive.
